Laboratory results published in ChEMBL document CHEMBL2218924, “A broad activity screen in support of a chemogenomic map for kinase signalling research and drug discovery” (Biochem J, 2013).

Each molecule was assayed against T1, Testis-specific serine/threonine-protein kinase 2 (Homo sapiens) (UniProt Q96PF2). Conditions: at 1 µM.
T1 sequence (whole entry): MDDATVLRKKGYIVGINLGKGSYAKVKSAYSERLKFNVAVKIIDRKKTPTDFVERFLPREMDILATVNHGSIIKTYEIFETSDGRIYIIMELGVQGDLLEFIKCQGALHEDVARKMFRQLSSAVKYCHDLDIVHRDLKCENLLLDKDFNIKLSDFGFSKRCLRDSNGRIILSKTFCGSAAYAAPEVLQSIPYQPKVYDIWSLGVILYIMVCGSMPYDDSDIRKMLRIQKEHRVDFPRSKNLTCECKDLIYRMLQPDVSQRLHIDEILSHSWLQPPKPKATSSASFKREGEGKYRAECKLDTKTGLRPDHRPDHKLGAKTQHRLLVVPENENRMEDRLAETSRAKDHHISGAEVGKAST

| Compound | residual activity [%] |
| --- | --- |
| COc1cc2ncnc(Nc3ccc(O)c(Br)c3)c2cc1OC | 93 |
| Cn1cnc2cc3c(Nc4cccc(Br)c4)ncnc3cc21 | 100 |
| O=C(NC(NC(=S)Nc1ccc(F)c([N+](=O)[O-])c1)C(Cl)(Cl)Cl)C(c1ccccc1)c1ccccc1 (stereo unspecified) | 102 |
| O=C1NC(=O)c2c1c1c3ccccc3[nH]c1c1[nH]c3cc(Br)ccc3c21 | 102 |
| Oc1ccc(Nc2nc(-c3ccc(Cl)cc3)cs2)cc1 | 101 |
| Cc1cc(Nc2nc(-c3ccccc3)nc3ccccc23)n[nH]1 | 96 |
| O=C1NC(=O)C(c2cn(CCCO)c3ncccc23)=C1c1cnccn1 | 59 |
| CN(C)CCCn1cc(C2=C(c3c[nH]c4ccccc34)C(=O)NC2=O)c2ccccc21 | 103 |
| CC(=O)O/N=C1\C(=C2\C(=O)Nc3cc(Br)ccc32)Nc2ccccc21 | 79 |
| CCC(=O)Nc1ccc2ncnc(Nc3cccc(Br)c3)c2c1 | 95 |
| N#CC(C#N)=C(N)/C(C#N)=C/c1ccc(O)cc1 | 85 |
| Nc1nc(Nc2ccc(S(N)(=O)=O)cc2)nn1C(=O)c1c(F)cccc1F | 103 |
| CCOc1cc2ncnc(Nc3cccc(Br)c3)c2cc1OCC | 82 |
| CC(C)c1nn(-c2c(Cl)cccc2Cl)c2nc(Cc3ccc(OCCO)cc3)[nH]c(=O)c12 | 93 |
| Nc1ncnc2c1cnn2-c1ccccc1 | 93 |
| Cn1c2ccccc2c2c3c(c4c5ccccc5n(CCC#N)c4c21)CNC3=O | 64 |
| O=Nc1c(-c2c(O)[nH]c3ccccc23)[nH]c2ccccc12 | 95 |
| c1ccc(-c2n[nH]c3c2oc2ccccc23)cc1 | 96 |
| CC#CC(=O)Nc1cc2c(Nc3ccc(F)c(Cl)c3)ncnc2cn1 | 87 |
| Cc1nc(-c2ccccc2)c(-c2ccncc2)o1 | 97 |
| CC(C)(C)n1nc(Cc2cccc3ccccc23)c2c(N)ncnc21 | 104 |
